From PubChem BioAssay (NCI)
About 83,000 compounds went through this panel and 20% of them were active in at least one assay; those are over-represented in the sample as a whole.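 How to read the values: 0–100, growth inhibition (40 = 60% inhibited); 0, no net growth; -100 to 0, cell death (-40 = 40% of starting cells died; -100 = all dead).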 Activity calls are given as the source filed them. Rule for the calls: active = growth percent below 10; inactive = the rest.

Tests used:
Assay in all cases: NCI-60 one-dose screen, 48 h (100 = growth as untreated, 0 = no growth, -100 = all killed)
Conditions in all cases: 10 µM
[1] = test system: NCI-H23 lung
[2] = test system: NCI-H226 lung
[3] = test system: NCI-H322M lung
[4] = test system: HOP-62 NSCLC
[5] = test system: HOP-92 NSCLC
[6] = test system: NCI-H522 lung
[7] = test system: A549/ATCC NSCLC
[8] = test system: 786-0 renal
[9] = test system: COLO 205 colon
[10] = test system: NCI-H460 lung

Measured: growth

C#C[C@H]1CCCCCC1O (some centres undefined)
inactive: [1] 95.7% | [2] 96.5% | [3] 104% | [4] 105% | [5] 87% | [6] 94.8% | [7] 105% | [8] 103% | [9] 111%

O=C(O)/C=C/C(=O)NCc1ccccc1
inactive: [1] 107% | [2] 98.4% | [3] 93.5% | [4] 101% | [10] 104% | [8] 98.9% | [9] 106%

COc1ccc(C(=O)C(Br)C(Br)C(=O)O)cc1 (centres undefined)
inactive: [1] 99.1% | [2] 102% | [3] 94.1% | [4] 108% | [10] 104% | [8] 100% | [9] 110%

CC(C)=CC(=O)OC(=O)C=C(C)C
inactive: [1] 117% | [2] 93.5% | [3] 104% | [4] 103% | [10] 106% | [8] 106% | [9] 113%

COc1cc(CCN=Cc2ccccc2O)c([N+](=O)[O-])cc1OC
inactive: [1] 100% | [2] 104% | [3] 101% | [4] 91.9% | [10] 108% | [7] 102% | [8] 92.6% | [9] 110%

CCC(C)(C)C1CCC(O)CC1 (centres undefined)
inactive: [1] 91% | [2] 103% | [3] 103% | [4] 90.5% | [10] 103% | [7] 106% | [9] 110%

CCOc1ccccc1/C=N/Nc1nc2ccccc2o1
inactive: [1] 91.8% | [2] 103% | [3] 113% | [4] 97.2% | [5] 87.9% | [6] 110% | [7] 98.6% | [8] 116% | [9] 121%

CCN(CC)C(=O)/C=C(/C)c1ccccc1
inactive: [1] 96.5% | [2] 97.2% | [3] 106% | [4] 109% | [5] 80.2% | [6] 107% | [7] 113% | [8] 101% | [9] 106%

CCOc1ccc(/C=N/N=C(N)N)cc1OCC
inactive: [1] 92% | [2] 93.3% | [3] 110% | [4] 106% | [5] 99.4% | [6] 99.2% | [7] 95.7% | [8] 100% | [9] 107%

CC[N+](C)(CC)CCO
inactive: [1] 107% | [2] 92.7% | [3] 104% | [4] 92.6% | [10] 105% | [7] 94.1% | [8] 99.5% | [9] 114%

COc1cc(OC)c2ccc(=O)oc2c1
inactive: [1] 101% | [2] 114% | [3] 107% | [4] 101% | [5] 98.3% | [6] 116% | [7] 97% | [8] 105% | [9] 107%

CCN1C(=O)/C(=C/C=C/N(C)c2ccccc2)SC1=S
inactive: [1] 92.9% | [2] 66.4% | [3] 94.6% | [4] 36.2% | [5] 103% | [6] 60.9% | [7] 82.8% | [8] 79.8% | [9] 104%

CC1(O)OC(COc2ccc(Cl)cc2)COC1O (centres undefined)
inactive: [1] 102% | [2] 102% | [3] 104% | [4] 106% | [5] 105% | [6] 104% | [7] 106% | [8] 105% | [9] 126%

O=C1OC(=O)C2C1C1(Cl)C(Cl)=C(Cl)C2(Cl)C2C(=O)OC(=O)C21 (centres undefined)
inactive: [1] 101% | [2] 97.5% | [3] 107% | [4] 104% | [10] 107% | [8] 102% | [9] 93.9%

Cc1ccc(C)n1-c1ccsc1C(=O)NNC(=O)CCl
inactive: [1] 85.1% | [2] 80.1% | [3] 99.7% | [4] 101% | [5] 97.4% | [6] 79.5% | [7] 96.6% | [8] 80.4% | [9] 122%

O=C(/C=C/C(=O)c1ccccc1)c1ccccc1
inactive: [1] 99% | [2] 107% | [3] 116% | [4] 109% | [5] 96.3% | [6] 74.8% | [7] 105% | [8] 103% | [9] 70.1%

NC(CSC(c1ccccc1)(c1ccccc1)c1ccccc1)C(=O)O (centres undefined)
inactive: [1] 61.3% | [2] 87.6% | [3] 43.9% | [4] 44.5% | [10] 13.6% | [7] 25.7% | [8] 49.4% | [9] 23.2%

O=c1[nH]n(-c2ccccc2)c(=O)cc1Cl
inactive: [1] 106% | [2] 93.6% | [3] 114% | [4] 108% | [10] 109% | [7] 102% | [8] 103% | [9] 104%

OC1OC(COC(c2ccccc2)(c2ccccc2)c2ccccc2)C(O)C(O)C1O (centres undefined)
inactive: [1] 98.1% | [2] 90.1% | [3] 92.1% | [4] 107% | [10] 101% | [8] 102% | [9] 117%

Sc1ccc(Nc2c3ccccc3nc3ccccc23)cc1
inactive: [1] 73% | [2] 91.2% | [3] 74.6% | [4] 92.4% | [5] 76.9% | [6] 40.9% | [7] 61% | [8] 95.5% | [9] 38.9%

Nc1ccccc1SC(CC(=O)c1ccccc1)c1c(Cl)cccc1Cl (centres undefined)
inactive: [1] 76.1% | [2] 96.6% | [3] 91.8% | [4] 73.4% | [10] 84.8% | [8] 96.8% | [9] 91.8%

COc1ccc(C(C)C=O)cc1 (centres undefined)
inactive: [1] 106% | [2] 111% | [3] 122% | [4] 107% | [10] 108% | [7] 105% | [8] 107% | [9] 115%

Cc1ccc(CCCC(=O)O)c(C)c1
inactive: [1] 103% | [2] 93.4% | [3] 102% | [4] 95.7% | [10] 102% | [8] 99.4% | [9] 102%

COCCCNC(=O)c1nnn2c1nc(N)c1cc(Cl)ccc12
inactive: [1] 98.4% | [2] 94.1% | [3] 88.9% | [4] 80.4% | [10] 102% | [7] 106% | [8] 96.6% | [9] 77.7%

CCC(C#N)(CC)c1ccccc1
inactive: [1] 99.5% | [2] 99.3% | [3] 99.4% | [4] 92.9% | [10] 104% | [7] 111% | [9] 106%

OCc1cccc2ccccc12
inactive: [1] 101% | [2] 112% | [3] 121% | [4] 104% | [10] 112% | [7] 108% | [8] 109% | [9] 114%

CC1(C)N=C(N)N=C(N)N1c1ccc(Cl)cc1
inactive: [1] 37.2% | [2] 76.1% | [3] 59.2% | [4] 36.9% | [5] 132% | [6] 46.6% | [7] 27.4% | [8] 17.7%

COc1ccccc1N=Nc1c(O)ccc2cc(S(=O)(=O)O)ccc12
inactive: [1] 86.8% | [2] 98.2% | [3] 99.1% | [4] 82.7% | [5] 84.7% | [6] 85.7% | [7] 100% | [8] 107% | [9] 104%

O=C(CC(=O)c1ccccc1O)c1ccccc1
inactive: [1] 80.8% | [2] 88.6% | [3] 103% | [4] 77.2% | [5] 100% | [6] 83.1% | [7] 89.8% | [8] 89.5% | [9] 101%

Cc1cc2ccccc2c(O)c1C#N
inactive: [1] 91.1% | [2] 102% | [3] 119% | [4] 85.5% | [10] 107% | [7] 107% | [9] 112%

CCOC(=O)C/C(C)=N\O
inactive: [1] 100% | [2] 98.4% | [3] 97.9% | [4] 90.2% | [10] 106% | [7] 95.6% | [8] 96.1% | [9] 104%

COC(=O)/C=C\C(=O)OC
inactive: [1] 106% | [2] 114% | [3] 125% | [4] 113% | [5] 95.4% | [6] 89.2% | [7] 100% | [8] 103% | [9] 118%

CCO/C=C1\SC(=S)N(c2cccc(C)c2)C1=O
inactive: [1] 108% | [2] 93.4% | [3] 92% | [4] 88.9% | [10] 102% | [8] 106% | [9] 108%

COc1ccc(/C=C/c2cccc[n+]2C)cc1
inactive: [1] 100% | [2] 101% | [3] 93.5% | [4] 77.5% | [10] 106% | [8] 94.3% | [9] 42.1%

CCCCN(CCCC)CCCO
inactive: [1] 104% | [2] 104% | [3] 136% | [4] 106% | [7] 106% | [8] 109% | [9] 105%

CCN(CC)CCCC(C)Nc1ccnc(/C=C/c2ccc(Cl)cc2)c1 (centres undefined)
inactive: [1] 67.4% | [2] 62.6% | [3] 21.3% | [8] 45.2%
active: [10] 9.3% | [5] -19.8% | [6] -38.6% | [7] 9.38% | [9] -64.4%
